NS1 inh = blocks influenza NS1 protein function; actives 0.4% (n = 270,000); Potency, µM (highest dose often 46.1 µM), without a hit: top-dose activity, positive = more growth; calls by dose curve; further: potency means the concentration at half of the fitted maximal effect; actives are rising curves; nearly all actives have a fitted effect of over 50% in size
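OD600 was taken as the measure of yeast growth restored by compound in an NS1-expressing S. cerevisiae strain. Cells had been washed out of glucose medium and diluted 1:100 into galactose -URA medium, pH 6.0.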
Pf growth 96h = P. falciparum growth inhibition at 96 hours | Potency, µM (titrated, usually from 28.7 µM), for inactives: at the highest dose activity change, negative = inhibition, usual class: inhibitors | actives 6.9% (n = 320,000) | AID 504834 | P. falciparum luciferase reporter growth, 96 h; further: potency means the concentration at half of the fitted maximal effect; on the % scale 0 is the no-effect control and ±100 the full control effect
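Two-generation exposure (96 h) targets delayed-death phenotype. Reporter parasites carrying integrated firefly luciferase, in red cells at 2% hematocrit and 0.05% parasitemia final, kept at 37 C, 5% CO2; luminescence loss indicates inhibition.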
Sm TGR block = blocks Schistosoma mansoni thioredoxin glutathione reductase; AID 485364; actives 3% (n = 360,000); Potency, µM (series often up to 114 µM), for the others: at the top dose activity change, negative = inhibition, usual class: inhibitors; Q962Y6; purified TGR, DTNB reduction, TNB absorbance 405 nm; further: potency means the concentration at half of the fitted maximal effect; on the % scale 0 is the no-effect control and ±100 the full control effect; nearly all actives have a fitted effect of over 60% in size
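Kinetic colorimetric format: TGR-catalysed, NADPH-driven DTNB reduction monitored via TNB absorbance. Enzyme dispensed at 20 nM; compound exposure 15 min at room temperature before reaction start.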
Shiga toxin inh = inhibitors of Shiga toxin in Vero cells; Vero cells, Shiga toxin protein synthesis inhibition reporter; inhibition, % at 38.7 µM; actives 9.2% (n = 290,000); AID 2315; in the data active means inhibition mostly above about 28%, no sharp cut-off; inactive means mostly below about 43%; further: 0% is about no effect
Pf growth 48h = P. falciparum growth inhibition at 48 hours (one generation); P. falciparum luciferase growth in erythrocytes, 48 h; Potency, µM (doses to about 28.7 µM), for inactives: top-dose activity change, negative = inhibition, actives largely listed as inhibitors; actives 5.9% (n = 310,000); AID 504832; further: potency means the concentration at half of the fitted maximal effect; on the % scale 0 is the no-effect control and ±100 the full control effect
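Parasite viability was followed by luminescence of a genomically integrated firefly luciferase. Cultures held 0.1% parasitemia at 2% hematocrit (final), incubated under 5% CO2 at 37 C.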
Cycloheximide cs = counter-screen hit for Shiga toxin inhibitors, cycloheximide | max response, % | actives 12% (n = 300,000) | cell reporter, cycloheximide protein synthesis inhibition counterscreen; in the data active means max response mostly above about 13%, no sharp cut-off; inactive means mostly below about 14%; further: read at 38.3 µM for the half of the compounds with a filed dose; 0% is about no effect
Starred values were filed as active, the others as inactive; i = inactive; ? = inconclusive; / = not tested or not shown; [ ] = dose if it differs, or a comment. Only some compounds are listed: those with a hit (about 21% of all), similar ones and a draw of the others. Unless noted, the call rests on the fitted dose curve; in most records, active means well fitted curve in the direction sought with a large enough effect; inconclusive means small, poorly fitted or top-dose-only effect, or another doubt; inactive means no such curve, though single readings can be large; an effect the other way counts as inactive or inconclusive.

SMILES	NS1 inh	Pf growth 96h	Sm TGR block	Shiga toxin inh	Pf growth 48h	Cycloheximide cs
CSc1nnc2c(n1)OC(c1ccccn1)N(C(C)=O)c1ccccc1-2 (centres undefined)	3%	i	-12%	-8	-35%[5.75 µM]	-3
COc1ccc2c(c1)cc1c(=O)n(CC(=O)NCc3ccco3)nc(C)n12	/	/	-2%	/	/	/
Cc1ccc(C(=O)NC2CC3CCCC(C2)N3Cc2ccccc2)cc1 (centres undefined)	7%	?	-1%	15	?	-2
O=C(NCCC1=CCCCC1)c1cnc2n(c1=O)CCS2	-9%	-10%	5%	41*	95%	41*
CCCOc1ccc(C2=NNC(c3cccs3)=Nc3ccc(OC)cc32)cc1	?	-1%	1%	98*	?	57*
COc1ccc(Cn2nnnc2C(c2cc3ccc(OC)cc3[nH]c2=O)N2CCC(C)CC2)cc1 (centres undefined)	6%	9.3µM*	28µM*	18	/	11
COc1ccc(CNCCC(c2ccc(F)cc2)c2ccc(OC(C)C)cc2)cc1OC (centres undefined)	-40%	12µM*	18%	-10	13µM*	-9
CC[N+](C)(CC)CC(O)COCC1COc2ccccc2O1 (centres undefined)	4%	15%	-8%	-3	?	-3
O=C(NCCCO)c1cc2c([nH]c3ccccc32)c(-c2ccccc2)n1	-2%	5.9µM*	-12%	-10	?	-2
COc1ccc(SC[C@H](CC(C)C)N2CCN(CCc3ccccc3)CCC2=O)cc1	-10%	?	?	44*	?	13*
NC(=O)c1ccccc1NC(=O)Nc1cccc(Cl)c1	5%	34%	-3%	45*	24%	21*
CCOc1ccc(C(=O)NCc2ccco2)cc1OCC	8%	181%	12%	21	0%	-2
CO[C@H]1C=CO[C@@]2(C)Oc3c(C)c(O)c4c(O)c(c5c(nc6cc(C)ccn65)c4c3C2=O)NC(=O)C(C)=CC=C[C@H](C)[C@H](O)[C@@H](C)[C@@H](O)[C@@H](C)[C@H](OC(C)=O)[C@@H]1C	/	/	-1%	-7	/	-1
CCOC(=O)C1CCN(C(=O)Cn2cnc3sc(C)c(S(=O)(=O)N4CCC(C)CC4)c3c2=O)CC1	5%	11%	-2%	8	4.1µM*	-1
CCCCC(=O)Nc1cc([N+](=O)[O-])ccc1Cl	-2%	-9%	-1%	-8	14%	-4
N#C/C(=C\c1ccc2c(c1)OCO2)C(=O)NCc1ccco1	/	24%	12%	-13	9%	1
COc1ccccc1-n1c(/C=C/c2c(C)n(C)c3ccccc23)nc2ccccc2c1=O	/	/	0%	/	/	/
C/C(=N\Nc1nc(N2CCCCC2)nc(N2CCOCC2)n1)c1ccccc1O	4%	-2%	0%	24	12µM*	-2
CCC(SC1=Nc2ccccc2C2=NC(CC(C)C)C(=O)N12)C(=O)Nc1ccc2c(c1)OCO2 (centres undefined)	11%	6%	?	40*	?	23*
CN(CCOC(=O)c1ccc2c(c1)OCCO2)Cc1ccccc1	-1%	35%	-3%	19*	17%	41*
CC(C)(C)c1ccc(C(=O)Nc2nnc(C3=COCCO3)o2)cc1	-7%	9.3µM*	-2%	-2	15µM*	-1
Cc1ccc(NC(=O)CSc2nc3c(c(=O)[nH]2)CCC3)cc1Cl	/	/	11%	/	/	/
Cc1[nH]nc(SCC(=O)NCc2ccccc2)c1[N+](=O)[O-]	2%	0%	-5%	-5	1%	-1
CN(C)S(=O)(=O)Oc1cccc(C(=O)Nc2ccc(Cl)c(Cl)c2)c1	2%	-1%	-15%	117*	86%	72*
Cc1csc(=O)n1CCC(=O)OCc1nnc(-c2ccc(Cl)cc2)o1	/	49%	-2%	/	28%	/
SMILES	NS1 inh	Pf growth 96h	Sm TGR block	Shiga toxin inh	Pf growth 48h	Cycloheximide cs
Cc1onc(-c2ccccc2Cl)c1C(=O)N1CCN(c2ccc(F)cc2)CC1	8%	-3%	-2%	-5	-22%	-2
O=C(N/N=C\c1cccnc1)c1ccc(Br)s1	-31%	-25%	3%	60	20%	34*
O=C1CN(C(=O)c2cccc(S(=O)(=O)N3CCCC3)c2)c2ccccc2N1	0%	-1%	-6%	3	32%	-2
O=C(c1ccc(Cl)c(S(=O)(=O)NCc2ccccc2)c1)N1CCN(c2ccccn2)CC1	-19%	4.7µM*	-21%	-7	?	9
CCCCC(=O)NCc1ccc2c(c1)cc(C)n2C	?	170%	2%	52*	16%	14
COc1cccc(-c2nc(CS(=O)(=O)CC(=O)Nc3ccc(C)c(Cl)c3)c(C)o2)c1	/	/	-15%	/	/	/
CCOC(=O)C1CCN(C(=O)CN(c2ccc3c(c2)OCCO3)S(C)(=O)=O)CC1	-1%	0%	1%	-5	/	-3
COc1ccc(-c2csc(Nc3ccc(C)cn3)n2)cc1	0%	75%	4%	7	10%	11
COC(=O)C1=C(c2ccc(F)cc2OCc2ccccc2)C[C@@H]2CC[C@H]1N2C(=O)NCc1ccc(OC)cc1	/	?	7%	/	13µM*	/
COc1ccc(/C(C)=N/OCC(=O)Nc2nc3ccccc3s2)cc1	10%	37%	-33%	-2	31%	12*
N#Cc1cccc(Nc2ncnc3c2cnn3-c2cccc(Cl)c2)c1	/	/	4%	/	/	/
COc1ccc(NC2CCN(C3CC(=O)N(c4ccc(F)c(Cl)c4)C3=O)CC2)cc1 (centres undefined)	-54%	-97%	11µM*	-4	29%	-1
O=C(Nc1cccc(C(F)(F)F)c1)c1cnn(-c2cccc(F)c2)c1C1CCNCC1	/	/	9%	/	/	/
COc1cccc(CNc2ccc3c(c2)nc(C)n3C)c1OC	-16%	?	5%	61*	32%	33*
Cc1c(Br)c([N+](=O)[O-])nn1C(C)C(=O)N1CCCc2ccccc21 (centres undefined)	7%	2%	2%	31	-5%	18
COC(=O)c1cc(C(=O)OCC(=O)c2ccc3c(c2)NC(=O)CO3)cc([N+](=O)[O-])c1	/	2%	40µM*	/	5%	/
Cc1ccc(C(=O)CNc2ccc(Br)cc2)cc1	-14%	0%	1%	44*	32%	10
COc1ccc(-c2nc3ccccc3n2OC(C)C(=O)O)cc1 (centres undefined)	4%	60%	18%	76*	95%	35*
O=C(C1CCCN(Cc2cc(Br)ccc2O)C1)N1CCCCC1 (centres undefined)	0%	?	-2%	18	8.3µM*	9
CC(C)CC(=O)Nc1nnc(SCc2cc(=O)n3ccccc3n2)s1	/	/	-2%	/	/	/
Cc1ccc(-n2c(C)cc(/C=N/NC(N)=S)c2C)cc1	4%	126%	-11%	-12	?	19*
Cc1ccc(-c2ccccc2NC(=O)CS(=O)CC(=O)Nc2ccc(C)c(Cl)c2)o1 (centres undefined)	-25%	12%	-25%	-9	-5%	-7
O=[N+]([O-])c1cccc(-c2c(-c3ccccc3)ncc3cc(F)ccc23)c1	/	?	-26%	/	?	/

Screening results as filed in PubChem BioAssay.
